Sfp inh: qHTS Assay for Inhibitors of Bacillus subtilis Sfp phosphopantetheinyl transferase (PPTase). Potency, µM, without a hit: largest response in the series, negative = inhibition, usual class: inhibitors. Biochemical Sfp PPTase activity, qHTS. AID 1490, 2009. 4'-phosphopantetheinyl transferase ffp (Bacillus subtilis), Q9F4F7. hit rate 3.5% among 310,000;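 note: the enzyme is Sfp with the accession as filed and its product quenches rhodamine fluorescence; 0% = enzyme reaction without inhibitor and -100% = no enzyme wells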
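Fluorescence-quenching assay with 15 nM Sfp, 5 uM rhodamine-CoA and 12.5 uM BHQ-2-labelled ybbR peptide in pH 7.6 Hepes/MgCl2 buffer. Enzyme was pre-incubated with compound for 15 min at room temperature. Rate was taken from the 30-min fluorescence change (525/598 nm).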
HP1b binding inh: HTS for Inhibitors of HP1-beta Chromodomain Interactions with Methylated Histone Tails; AID 540317, 2011; Potency, µM (series often up to 114 µM), inactives show at the top dose activity change, negative = inhibition, usual class: inhibitors; hit rate 0.56% among 390,000; AlphaScreen HP1-beta / biotin-H3K9me3 peptide binding; note: nearly all actives have a fitted effect of over 70% in size
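Compound inhibition of the preformed complex between 50 nM HP1-beta and 50 nM biotinylated H3K9me3 peptide was read by AlphaScreen. Buffer was PBS pH 7.4 with 0.01% Tween-20. Incubations ran 30 min at room temperature, with 10 ug/mL donor/acceptor beads.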
JMJD2A Tudor inh: qHTS Assay for Inhibitors of JMJD2A-Tudor Domain | Lysine-specific demethylase 4A (Homo sapiens), O75164 | AlphaScreen JMJD2A-Tudor / H3K4me3 peptide binding | Potency, µM (titrated, usually from 114 µM), without a hit: top-dose activity change, negative = inhibition, hits mostly inhibitors | hit rate 4.4% among 390,000 | AID 504339, 2011; note: % is set by controls: 0 for no effect and ±100 for the full control effect; nearly all actives have a fitted effect of over 50% in size
L3MBTL1 block: qHTS Assay for the Inhibitors of L3MBTL1; AID 485360, 2010; AlphaScreen L3MBTL1–H3K9me1 peptide binding; Potency, µM (highest dose often 57.1 µM), for the others: top-dose activity, negative = inhibition, hits mostly inhibitors; hit rate 0.66% among 230,000; Lethal(3)malignant brain tumor-like protein 1 (Homo sapiens), Q9Y468; note: % is set by controls: 0 for no effect and ±100 for the full control effect; nearly all actives have a fitted effect of over 60% in size
Target sequence (Q9Y468 whole entry, looked up): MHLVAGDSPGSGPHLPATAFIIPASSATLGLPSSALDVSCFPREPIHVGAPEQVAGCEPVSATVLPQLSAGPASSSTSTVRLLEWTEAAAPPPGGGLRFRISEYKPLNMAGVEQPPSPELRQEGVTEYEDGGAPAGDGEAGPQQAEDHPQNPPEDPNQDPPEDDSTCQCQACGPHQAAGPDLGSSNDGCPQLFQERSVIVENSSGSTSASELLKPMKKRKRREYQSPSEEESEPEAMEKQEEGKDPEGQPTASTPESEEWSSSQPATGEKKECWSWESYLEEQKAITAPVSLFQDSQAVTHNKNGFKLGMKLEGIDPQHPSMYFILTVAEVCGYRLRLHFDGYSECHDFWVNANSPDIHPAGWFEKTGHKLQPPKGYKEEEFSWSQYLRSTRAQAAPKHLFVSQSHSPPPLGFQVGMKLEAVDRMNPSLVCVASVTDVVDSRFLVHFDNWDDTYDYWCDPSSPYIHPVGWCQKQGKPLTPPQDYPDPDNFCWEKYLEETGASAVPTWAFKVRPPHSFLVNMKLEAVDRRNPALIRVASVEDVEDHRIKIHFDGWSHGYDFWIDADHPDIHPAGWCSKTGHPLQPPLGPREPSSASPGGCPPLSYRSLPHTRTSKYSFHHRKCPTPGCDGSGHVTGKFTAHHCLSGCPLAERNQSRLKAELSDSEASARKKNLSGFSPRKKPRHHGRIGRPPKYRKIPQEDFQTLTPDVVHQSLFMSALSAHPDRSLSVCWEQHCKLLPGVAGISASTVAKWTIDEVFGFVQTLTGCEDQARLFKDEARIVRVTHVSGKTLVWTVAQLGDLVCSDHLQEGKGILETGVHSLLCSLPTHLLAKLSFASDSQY
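L3MBTL1 50 nM + b-AHA-H3(1-15)K9me1 75 nM, 30 min RT; compound added, 30 min RT; streptavidin donor/Ni-chelate acceptor beads 10 ug/mL each final, 30 min RT dark; AlphaScreen read.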
G9a block: qHTS Assay for Inhibitors of Histone Lysine Methyltransferase G9a. Potency, µM (series often up to 102 µM), for inactives: at the top dose activity, negative = inhibition, hits mostly inhibitors. hit rate 8.8% among 350,000. AID 504332, 2011. G9a H3K9 monomethylation, AlphaScreen, 2 h; note: % is set by controls: 0 for no effect and ±100 for the full control effect; nearly all actives have a fitted effect of over 75% in size
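Enzyme 20 nM + cpd, 15 min RT; add b-H3K9 pep 500 nM / SAM 20 uM; 2 h RT; anti-H3K9me1 Ab 0.5 ug/mL + SA donor / anti-rabbit acceptor beads 20 ug/mL each, 10 min; AlphaScreen read.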
BAZ2B block: qHTS Assay for Inhibitors of BAZ2B; Potency, µM (titrated, usually from 114 µM), without a hit: top-dose activity change, negative = inhibition, usual class: inhibitors; Bromodomain adjacent to zinc finger domain protein 2B (Homo sapiens), Q9UIF8; hit rate 4.4% among 360,000; AlphaScreen BAZ2B-H3K14Ac peptide displacement; AID 504333, 2011; note: % is set by controls: 0 for no effect and ±100 for the full control effect; nearly all actives have a fitted effect of over 60% in size
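BAZ2B 50 nM plus b-H3(5-23)K14Ac 50 nM, PBS pH 7.4/0.01% Tween-20, 30 min RT; compound added (max 110 uM), 30 min RT; streptavidin donor/Ni-chelate acceptor beads 10 ug/mL final, 20 min dark; AlphaScreen read.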
* marks the source's active call; other numbers are inactive results; ? = inconclusive; / = not tested or not shown; [ ] = remark or other dose. Rows were chosen to be rich in hits. Some 12% of all compounds tested hit in one or more screens of this group. Calls come from the whole dose curve; as a rule, active = well fitted curve in the direction sought with a large enough effect; inconclusive = small, poorly fitted or top-dose-only effect, or another doubt; inactive = no such curve, though single readings can be large; an effect the other way counts as inactive or inconclusive. Potency is the fitted concentration of half-maximal effect.

SMILES | Sfp inh | HP1b binding inh | JMJD2A Tudor inh | L3MBTL1 block | G9a block | BAZ2B block
CCCN(CC(=O)Nc1ccccc1OC)Cc1c(O)ccc2ccccc12 | -10.5% | ? | 56.2µM* | / | 3.55µM* | ?
CSc1nc(NCCCN(C)C)c2c3c(sc2n1)CN(C)CC3 | 6.9% | / | / | / | 50.1µM* | -5.7%
CCOC(=O)C1CCCN(Cc2cc(=O)oc3cc(C)c(C)cc23)C1 (stereo unspecified) | 6.2% | 42.2% | 8.3% | -0.4% | ? | 0.6%
Cc1ccc(S(=O)(=O)Oc2ccccc2/C=N/NC(=O)c2c(Cl)cnn2C)cc1 | 5.3% | 24.9% | -6.8% | 1.5% | 25.1%[59 µM] | 7.1%
O=C1C(=C(c2ccccc2)c2ccccc2)Nc2ccccc21 | 3.4% | 15.8µM* | 28.2µM* | / | -146.8%[59 µM] | 11.2µM*
CCSc1oc(-c2cccs2)nc1S(=O)(=O)c1ccccc1 | ? | ? | 39.8µM* | ? | ? | -2.5%
COc1ccc(NC(=O)CN2C(=O)NC3(CC(C)CC(C)(C)C3)C2=O)cc1S(=O)(=O)N1CCCCC1 (stereo unspecified) | / | 10.7% | -32.2% | -2.4% | 15.8µM* | -1.4%
CC1=NOC2(C1)N(C)c1ccccc1C2(C)C (stereo unspecified) | -10.7% | 19.0% | -16.7% | 32.1% | -9.6%[59 µM] | 17.8%
O=C1NC(c2ccc(Cl)c([N+](=O)[O-])c2)Nc2ccccc21 (stereo unspecified) | 14.9% | 13.7% | -3.8% | / | ? | -14.8%
CN(C)c1ccnc(Nc2ccccc2)c1C#N | -0.7% | 37.4% | -2.1% | 1.2% | -15.3% | -3.8%
CC1=CC(C)(C)Nc2ccc(OC(=O)CN3C(=O)c4cccc5cccc(c45)C3=O)cc21 | 39.8µM* | -21.0% | ? | ? | 8.91µM* | 50.1µM*
CN1C(=O)C(Cc2cnc[nH]2)NC1=S (stereo unspecified) | 79.4µM* | 12.0% | -17.4% | / | 28.2µM* | -21.9%
C(=C\c1ccccc1)/C=N/Nc1nc2ccccc2[nH]1 | 14.1µM* | 21.3% | ? | ? | ? | -35.3%
CCC(C)Sc1ccc([C@H]2N[C@@](Cc3ccccc3)(C(=O)OC)[C@H]3C(=O)N(C)C(=O)[C@@H]23)cc1 (stereo partly specified) | / | 28.1% | -12.6% | -1.9% | 16.3%[2.33 µM] | -3.3%
Cc1ccc(-c2cc(C(=O)NCC(c3ccccc3)N(C)C)c3ccccc3n2)o1 (stereo unspecified) | / | 3.5%[57 µM] | -10.3% | -0.6% | / | /
O=C1c2ccccc2C(=O)N1Cc1ccco1 | 11.2% | 18.7% | -12.6% | 11.1%[11.4 µM] | -0.6%[59 µM] | -7.0%
CC(C)Oc1ccc(C(=O)N(Cc2ccc(N(C)C)cc2)Cc2ccco2)cc1 | / | ? | 25.1µM* | / | 11.2µM* | 12.6µM*
CCC1(C)Cc2[nH]c(=O)c(C#N)cc2CO1 (stereo unspecified) | 11.4% | -5.7% | 0.0% | / | -31.8% | 11.4%
CN(c1ccccc1)c1nc(N)c([N+](=O)[O-])c(N2CCCCC2)n1 | 13.9% | -9.9% | ? | -29.5% | ? | ?
CCSc1oc(-c2ccco2)nc1S(=O)(=O)c1ccc(F)cc1 | -25.8% | 14.2% | -14.7% | -8.2% | 3.98µM* | 3.2%
COc1ccc(C(CNC(=O)CCNC(=O)c2ccccc2OC)N2CCCC2)cc1 (stereo unspecified) | / | 18.2% | -11.0% | -1.2% | 1.9% | 1.0%
COc1ccc(C2Nc3ccccc3C(=O)N2c2ccccc2F)cc1COc1ccc(NC(C)=O)cc1 (stereo unspecified) | / | -5.3%[57 µM] | -12.3%[57.1 µM] | / | / | /
COc1ccc([C@H]2/C=C\CN(C(=O)c3ccccc3)[C@@H](C)C(=O)N2Cc2ccc(F)cc2)cc1 | / | 20.9% | -31.0% | / | / | /
CCc1ccccc1NC1=NCC(=O)N1Cc1ccccc1 | 2.5% | 32.2% | -0.3% | -25.0% | 44.7µM* | 79.4µM*
O=C(CN(C1CCCCC1)C1CCCCC1)N1CCc2ccccc2C1 | -19.8% | -53.2% | 6.31µM* | / | 10µM* | 44.7µM*
SMILES | Sfp inh | HP1b binding inh | JMJD2A Tudor inh | L3MBTL1 block | G9a block | BAZ2B block
COc1ccc(/C=C2\SC(=O)N(CC(=O)Nc3cccnc3)C2=O)cc1OC | 44.7µM* | 61.5% | -17.3% | -6.7% | ? | -16.2%
Cn1c(SCc2c(F)cccc2Cl)nc2c(c1=O)SCC2 | -19.4% | -26.7% | ? | ? | -25.6%[59 µM] | 28.2µM*
O=Cc1cn(-c2ccccc2)nc1-c1ccccc1 | -1.3% | 46.4% | -6.3% | 5.7% | 73.3% | 12.9%
CCN1CCN(c2ncnc3c2sc2nc(N4CCOCC4)c4c(c23)CCC4)CC1 | 11.4% | 13.8% | -6.8% | / | ? | -22.9%
CCN1CCN(C(=S)c2ccc(Cl)c(Cl)c2)CC1 | 15.8µM* | -29.9% | -32.3% | / | 2.51µM* | -33.5%
CCC(=O)c1ccc(OCC(=O)OCC(=O)N2CCN(c3ccc(OC)cc3)CC2)cc1 | / | 15.1% | -4.8% | -1.9% | 73.4%[2.33 µM] | -3.1%
CCN(CC)S(=O)(=O)c1ccc(C(=O)NCc2n[nH]c(=S)n2-c2ccccc2OC)cc1 | -21.7% | 17.2% | 22.4µM* | 1.8% | 3.55µM* | -5.8%
Cc1ccc(OCC(=O)N(Cc2ccc(C)o2)C2CCS(=O)(=O)C2)cc1 (stereo unspecified) | -4.7% | 6.9% | ? | / | -5.3% | -13.1%[57.1 µM]
Cc1ccccc1-n1nnnc1SCC(=O)Nc1ccc(N2CCN(C)CC2)cc1 | 13.9% | 38.4% | ? | / | 50.1µM* | -32.2%[57.1 µM]
O=C(NN=C1CCN(Cc2ccccc2)CC1)c1cc(Br)ccc1O | 27.5% | 31.2% | -8.8% | / | ? | -2.3%
CCCCc1nc2c(c3c1C[C@H](C)OC3)CN(C(=O)NCCCC(=O)OCC)CC2 | 1.7% | / | / | / | / | /
O=C(Nc1ccc([N+](=O)[O-])cc1)N1CCN(C(=O)C2CCCO2)CC1 (stereo unspecified) | 13.7% | 18.8% | -15.9% | / | ? | -2.7%
Cc1ccc(C)c(OCC(=O)Nc2ccc(S(=O)(=O)Nc3onc(C)c3C)cc2)c1 | 11.7% | 17.1% | -6.4% | / | -27.8%[59 µM] | -22.6%
CC#CC(C)C(OCOC)C(CC(C)Cc1cc(Br)cc(OCc2ccccc2)c1OC)OC (stereo unspecified) | -1.0% | / | / | / | / | /
CC(/C=C/c1ccccc1)=N\NC(=S)NC(C)C | 17.4% | ? | 44.7µM* | -29.8% | 50.1µM* | ?

Bioassay records: PubChem BioAssay, National Center for Advancing Translational Sciences (NCATS)
